# Measured values taken from PubChem BioAssay (EPA / NIEHS).
# Calls of active or inactive are those of the source. Rule for the calls: active = hit-call score of the fitted dose curve at least 0.9, where 1 is the maximum; inactive = score below 0.9.
# Tests used:
# Conditions in all cases: mRNA level, 48 h; actives raise or lower the signal
# [1] = read-out: MicroRNA 122 (MIR122), gene 406906; experiment: LTEA_HepaRG_MIR122: Life Technologies and Expression Analysis (LTEA) Assay for MicroRNA 122 (MIR122) using HepaRG (AID 2283516); note: the transcript read is the microRNA miR-122
# Summary of the method: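 Human liver HepaRG cultures receive test chemicals for 48 h at eight half-log concentrations from 100 uM. Expression is quantified by qRT-PCR with ACTB/GAPDH/POLR2A normalization and fitted bidirectionally against 0.5% DMSO.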
# [2] = read-out: matrix metalloproteinase-10 (MMP10), MMP10 (gene 4319); experiment: LTEA_HepaRG_MMP10: Life Technologies and Expression Analysis (LTEA) Assay for matrix metalloproteinase-10 (MMP10) using HepaRG (AID 2283517)
# Summary of the method: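 Expression measured by TaqMan qRT-PCR with ACTB/GAPDH/POLR2A normalisation after 48 h chemical exposure of HepaRG cells. Eight half-log concentrations, top 100 uM, 0.5% DMSO vehicle, duplicates; gain or loss fitted against vehicle.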
# MYC, MYC (gene 4609) = experiment: LTEA_HepaRG_MYC: Life Technologies and Expression Analysis (LTEA) Assay for MYC using HepaRG (AID 2283518)
# Summary of the method: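 MYC transcript changes, up or down relative to 0.5% DMSO, from TaqMan qRT-PCR normalized to three housekeeping genes. Human HepaRG cultures received chemicals for 48 h at eight half-log concentrations up to 100 uM, in duplicate.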
# [3] = read-out: matrix metalloproteinase-3 (MMP3), MMP3 (gene 4314); experiment: LTEA_HepaRG_MMP3: Life Technologies and Expression Analysis (LTEA) Assay for matrix metalloproteinase-3 (MMP3) using HepaRG (AID 2283519)
# Summary of the method: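 Fluidigm-based TaqMan qRT-PCR, normalized to ACTB, GAPDH and POLR2A and fitted bidirectionally versus 0.5% DMSO, measured transcript levels. Treatment: duplicate 48 h exposures of HepaRG cells, ~100,000/well, to eight half-log concentrations topping at 100 uM.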
# [4] = read-out: Paternally Expressed 10 (PEG10), PEG10 (gene 23089); experiment: LTEA_HepaRG_PEG10: Life Technologies and Expression Analysis (LTEA) Assay for Paternally Expressed 10 (PEG10) using HepaRG (AID 2283520);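 for AC50: PEG10 transcript by qRT-PCR normalised to ACTB GAPDH and POLR2A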
# Summary of the method: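 Human HepaRG cultures are dosed for 48 h across an eight-point half-log series starting at 100 uM, with 0.5% DMSO as vehicle and baseline. Gain or loss of PEG10 transcript is measured by qRT-PCR and fitted in both directions.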
# [5] = read-out: Nuclear factor NF-kappa-B p105 subunit (Homo sapiens) (UniProt P19838); experiment: LTEA_HepaRG_NFKB1: Life Technologies and Expression Analysis (LTEA) Assay for Nuclear Factor Kappa B Subunit 1 (NFKB1) using HepaRG (AID 2283521);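 note: TaqMan qRT-PCR transcript normalised to ACTB GAPDH and POLR2A housekeeping genes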
# Summary of the method: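 Differentiated human HepaRG cells were exposed for 48 h in serum-free induction medium to eight concentrations (top 100 uM, half-log steps, 0.5% DMSO), in duplicate. NFKB1 mRNA was measured by TaqMan qRT-PCR, normalized to ACTB/GAPDH/POLR2A, and fitted bidirectionally against DMSO.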
# [6] = read-out: Protein phosphatase 2A (PPP2R4), PTPA (gene 5524); experiment: LTEA_HepaRG_PPP2R4: Life Technologies and Expression Analysis (LTEA) Assay for Protein phosphatase 2A (PPP2R4) using HepaRG (AID 2283522)
# Summary of the method: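 Cells were plated, cultured 48 h, switched to serum-free induction medium, then dosed for 48 h (8 points, max 100 uM, 0.5% DMSO). RNA was isolated and PPP2R4 expression measured by TaqMan qRT-PCR.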
# [7] = read-out: Phosphatase and tensin (PTEN), PTEN (gene 5728); experiment: LTEA_HepaRG_PTEN: Life Technologies and Expression Analysis (LTEA) Assay for Phosphatase and tensin (PTEN) using HepaRG (AID 2283523)
# Summary of the method: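 Read-out: TaqMan qRT-PCR of PTEN transcript, normalized to three housekeeping genes, fitted in both directions against 0.5% DMSO. Differentiated human HepaRG cultures received chemicals for 48 h, eight-point half-log series topping at 100 uM.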
# [8] = read-out: solute carrier (SLC22A1), SLC22A1 (gene 6580); experiment: LTEA_HepaRG_SLC22A1: Life Technologies and Expression Analysis (LTEA) Assay for solute carrier (SLC22A1) using HepaRG (AID 2283524)
# Summary of the method: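 Transcript level of SLC22A1 quantified by qRT-PCR (normalized to three housekeeping genes) after 48 h chemical exposure of HepaRG cells, eight concentrations up to 100 µM, half-log steps, 0.5% DMSO vehicle. Gain or loss relative to DMSO fitted bidirectionally.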
# [9] = read-out: Pyruvate Dehydrogenase Kinase 4 (PDK4), PDK4 (gene 5166); experiment: LTEA_HepaRG_PDK4: Life Technologies and Expression Analysis (LTEA) Assay for Pyruvate Dehydrogenase Kinase 4 (PDK4) using HepaRG (AID 2283525)
# Summary of the method: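 Readout is qRT-PCR of PDK4 transcript, normalized to three housekeeping genes, with bidirectional fitting against 0.5% DMSO vehicle. Differentiated HepaRG cells were treated 48 h in serum-free induction medium, duplicate wells, eight-point half-log series topping at 100 uM.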
# Chain of Nuclear factor NF-kappa-B p105 subunit (Homo sapiens) (P19838 whole entry, looked up): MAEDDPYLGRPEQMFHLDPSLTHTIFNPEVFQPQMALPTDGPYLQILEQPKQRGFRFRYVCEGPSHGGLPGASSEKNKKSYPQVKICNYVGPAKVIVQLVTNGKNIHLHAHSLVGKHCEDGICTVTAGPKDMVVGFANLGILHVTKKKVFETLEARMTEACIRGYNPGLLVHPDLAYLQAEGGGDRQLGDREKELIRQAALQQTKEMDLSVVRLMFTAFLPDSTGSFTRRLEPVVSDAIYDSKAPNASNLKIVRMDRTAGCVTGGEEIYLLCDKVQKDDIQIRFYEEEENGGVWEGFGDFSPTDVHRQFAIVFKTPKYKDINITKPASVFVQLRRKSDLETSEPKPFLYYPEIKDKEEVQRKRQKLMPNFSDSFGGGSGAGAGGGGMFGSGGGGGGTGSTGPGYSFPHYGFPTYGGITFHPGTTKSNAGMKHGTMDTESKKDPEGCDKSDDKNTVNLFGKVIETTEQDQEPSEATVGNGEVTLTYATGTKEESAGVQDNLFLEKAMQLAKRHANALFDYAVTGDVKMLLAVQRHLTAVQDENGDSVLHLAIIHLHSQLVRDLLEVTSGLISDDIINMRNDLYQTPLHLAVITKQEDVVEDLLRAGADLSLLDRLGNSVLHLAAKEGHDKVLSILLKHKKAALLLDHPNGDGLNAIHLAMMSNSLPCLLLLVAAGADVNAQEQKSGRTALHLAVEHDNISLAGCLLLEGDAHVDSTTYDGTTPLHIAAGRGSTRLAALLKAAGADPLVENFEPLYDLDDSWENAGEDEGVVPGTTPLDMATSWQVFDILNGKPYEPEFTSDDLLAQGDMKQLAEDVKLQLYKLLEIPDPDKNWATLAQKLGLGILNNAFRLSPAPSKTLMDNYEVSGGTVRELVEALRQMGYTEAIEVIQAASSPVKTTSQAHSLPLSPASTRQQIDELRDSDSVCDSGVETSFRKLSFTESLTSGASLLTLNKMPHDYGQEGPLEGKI
smiles,measurement,setting,value
ClC1=C(Cl)[C@]2(Cl)[C@@H]3[C@H]4C[C@H]([C@@H]5O[C@H]45)[C@@H]3[C@@]1(Cl)C2(Cl)Cl,AC50,[1],31.6 µM (active)
same,outcome,[2],inactive
same,AC50,"MYC, MYC (gene 4609)",11 µM (active)
same,outcome,[3],inactive
same,outcome,[4],inactive
same,outcome,[5],inactive
same,outcome,[6],inactive
same,outcome,[7],inactive
same,AC50,[8],31.7 µM (active)
same,outcome,[9],inactive
O=C(N[C@H]1CN2CCC1CC2)c1cc2ccoc2cn1,outcome,[1],inactive
same,outcome,[2],inactive
same,outcome,"MYC, MYC (gene 4609)",inactive
same,outcome,[3],inactive
same,outcome,[5],inactive
same,outcome,[6],inactive
same,outcome,[7],inactive
same,outcome,[8],inactive
same,outcome,[9],inactive
CCCCCCCCCC[N+](C)(C)CCCCCCCCCC,outcome,[1],inactive
same,outcome,[2],inactive
same,outcome,"MYC, MYC (gene 4609)",inactive
same,AC50,[3],94 µM (active)
same,AC50,[4],50 µM (active)
same,outcome,[5],inactive
same,outcome,[6],inactive
same,AC50,[7],83.2 µM (active)
same,AC50,[8],61.5 µM (active)
same,AC50,[9],82.5 µM (active)
Cc1cc2c3c(c1)C(c1ccccc1)=N[C@@H](NC(=O)c1ccncc1)C(=O)N3CC2,outcome,[1],inactive
same,outcome,[2],inactive
same,outcome,"MYC, MYC (gene 4609)",inactive
same,outcome,[3],inactive
same,outcome,[4],inactive
same,outcome,[6],inactive
same,AC50,[8],50 µM (active)
same,AC50,[9],50 µM (active)
c1ccc(-c2ccccc2)cc1,outcome,[1],inactive
same,outcome,[2],inactive
same,outcome,"MYC, MYC (gene 4609)",inactive
same,outcome,[3],inactive
same,outcome,[4],inactive
same,outcome,[5],inactive
same,outcome,[6],inactive
same,outcome,[8],inactive
same,outcome,[9],inactive
CCCCCCCCOC(=O)c1ccccc1C(=O)OCCCCCCCC,outcome,[1],inactive
same,outcome,[2],inactive
same,outcome,"MYC, MYC (gene 4609)",inactive
same,outcome,[3],inactive
same,outcome,[4],inactive
same,outcome,[5],inactive
same,outcome,[6],inactive
same,outcome,[8],inactive
same,outcome,[9],inactive
O=S(=O)(O)C(F)(F)C(F)(F)C(F)(F)C(F)(F)F,outcome,[1],inactive
same,outcome,[2],inactive
same,outcome,"MYC, MYC (gene 4609)",inactive
same,outcome,[3],inactive
same,outcome,[4],inactive
same,outcome,[5],inactive
same,outcome,[6],inactive
same,outcome,[8],inactive
same,outcome,[9],inactive
O=C(O)C(F)(F)C(F)(F)C(F)(F)C(F)(F)C(F)(F)C(F)(F)C(F)(F)C(F)(F)C(F)(F)F,AC50,[1],63.1 µM (active)
same,AC50,[2],37.1 µM (active)
same,AC50,"MYC, MYC (gene 4609)",22.8 µM (active)
same,outcome,[3],inactive
same,AC50,[4],12.1 µM (active)
same,outcome,[5],inactive
same,AC50,[6],88.9 µM (active)
same,AC50,[8],41.2 µM (active)
same,AC50,[9],25.7 µM (active)
Cc1cccc([N+](=O)[O-])c1,outcome,[1],inactive
same,outcome,[2],inactive
same,outcome,"MYC, MYC (gene 4609)",inactive
same,outcome,[3],inactive
same,outcome,[4],inactive
same,outcome,[5],inactive
same,outcome,[6],inactive
same,outcome,[8],inactive
same,outcome,[9],inactive
CN(C)CCO,outcome,[1],inactive
same,outcome,[2],inactive
same,outcome,"MYC, MYC (gene 4609)",inactive
same,outcome,[3],inactive
same,outcome,[5],inactive
same,outcome,[6],inactive
same,outcome,[7],inactive
same,outcome,[8],inactive
same,outcome,[9],inactive
c1cc2ccc3cccc4ccc(c1)c2c34,outcome,[1],inactive
same,outcome,[2],inactive
same,outcome,"MYC, MYC (gene 4609)",inactive
same,outcome,[3],inactive
same,outcome,[4],inactive
same,outcome,[5],inactive
same,outcome,[6],inactive
same,outcome,[8],inactive
same,outcome,[9],inactive
CCC(C)(c1ccc(O)cc1)c1ccc(O)cc1,outcome,[1],inactive
same,outcome,[2],inactive
same,outcome,"MYC, MYC (gene 4609)",inactive
same,outcome,[3],inactive
same,outcome,[5],inactive
same,outcome,[6],inactive
same,outcome,[7],inactive
same,outcome,[8],inactive
same,outcome,[9],inactive
ClC(Cl)=C(c1ccc(Cl)cc1)c1ccc(Cl)cc1,outcome,[1],inactive
same,outcome,[2],inactive
same,outcome,"MYC, MYC (gene 4609)",inactive
same,outcome,[3],inactive
same,outcome,[4],inactive
same,outcome,[5],inactive
same,outcome,[6],inactive
same,outcome,[8],inactive
Nn1cnnc1,outcome,[1],inactive
same,outcome,[2],inactive
same,outcome,"MYC, MYC (gene 4609)",inactive
same,outcome,[3],inactive
same,outcome,[4],inactive
same,outcome,[5],inactive
same,outcome,[6],inactive
same,outcome,[8],inactive
same,outcome,[9],inactive
O=NN(c1ccccc1)c1ccccc1,outcome,[1],inactive
same,outcome,[2],inactive
same,outcome,"MYC, MYC (gene 4609)",inactive
same,AC50,[3],80.6 µM (active)
same,outcome,[4],inactive
same,outcome,[6],inactive
same,outcome,[7],inactive
same,outcome,[8],inactive
same,outcome,[9],inactive
